# The campaign covered roughly 48,000 compounds. About 13,000 (27%) showed an effect of 50% or more. The list shows a part of the results.
# Test system: Wolbachia pipientis
# Assay: Anti-Wolbachia Cell-Based Screen
# Type: functional
# Set-up: scale not given: in the data most compounds retested in dose-response had high values
# Conditions: 5 µM
row,SMILES,Percent Effect
1,O=C(CN1CCS(=O)(=O)CC1)NC1CCCc2ccccc21 (configuration not stated),8.057%
2,CC(C)c1cccc(N2CCCC3(CCC(=O)N(C4CC4)C3)C2)n1 (configuration not stated),105.3%
3,Cc1nn(C)c(N(C)C)c1CNCc1cccnc1,7.028%
4,CN1CCCN(C(=O)c2ccnn2-c2ccc3ccccn23)CC1.O=C(O)C(F)(F)F,83.85%
5,CN(C)C(=O)CN1C[C@@H]2CC[C@H](C1)N(Cc1ccccc1OCCO)C2,-40.78%
6,CCOc1ncnc2c1CCN(C(=O)CN(C)C)CC2.O=C(O)C(F)(F)F,-0.06996%
7,CCOc1ncnc2c1CCN(c1cc(C(F)(F)F)ncn1)CC2,1.194%
8,COc1ccc2[nH]cc(C3CCN(CCC(N)=O)CC3)c2c1,-13.9%
9,COc1cc(CNc2nc(C(F)(F)F)no2)cc(OC)c1OC,5.574%
10,O=C(N1CCCC(n2cncn2)C1)C1(c2ccccc2F)CCCC1 (configuration not stated),104.1%
11,O=c1[nH]nc2n1CCN(S(=O)(=O)c1ccccc1Cl)C2,-39.65%
12,N#Cc1ccccc1C(=O)N1C[C@H]2CC[C@@H]1CN(Cc1ccccc1)C2,1.705%
13,Cc1nnc(SCCCNC(=O)Nc2ccc3c(c2)OCO3)s1,7.014%
14,Cc1nc(CN2CCN(C(=O)c3sccc3C3CC3)CC2)oc1C,120.2%
15,Cc1cc(C)n(CCCn2cncc2-c2ccc3c(c2)CC(C)N3C)n1.Cl (configuration not stated),95.59%
16,CC(NC(=O)Cc1cccs1)c1nnc2n1CCC2 (configuration not stated),95.59%
17,c1cncc(N2CCC(c3ccncc3)CC2)c1,81.68%
18,CCN(CC1CCCO1)C(=O)Nc1ccc(OC)c(C)c1 (configuration not stated),118.7%
19,COc1ccc(N(C(=O)c2ccc(C)nc2)C(C)C)cc1F,-11.04%
20,CCOCCn1c(=O)n(CCC(C)C)c2ncc(C(=O)O)cc21,-3.937%
21,CC(c1ccccc1)N(C)CC(=O)NCCC#N (configuration not stated),10.46%
22,O=C(CC1CC1)N1CCCn2nnc(CNc3ncccn3)c2C1,92.45%
23,CC(C)n1cc(C(=O)N2CCC(n3cc(C(C)(C)C)nn3)CC2)cn1,5.915%
24,Cc1cnn(C2CN(Cc3nnc(-c4ccccc4Cl)o3)C2)c1,0.6902%
25,CCc1nc(NC2CCCN(C(=O)c3cccs3)C2)c2cnn(C)c2n1 (configuration not stated),96.59%

row,SMILES,Percent Effect
1,CC(=O)N1CC[C@H]2[C@H](C[C@@H](Cn3cncn3)N2c2nccs2)C1.O=C(O)C(F)(F)F,4.075%
2,O=C(O)C(F)(F)F.O=C1NCC[C@]12CN(Cc1nccs1)C[C@H]2c1ccccc1,-4.824%
3,Cc1cc(C)c(CNC(=O)N2CCCN(C(=O)C(C)C)CC2)c(C)c1,-1.6%
4,CCc1csc(C2CCCN(C(=O)c3ccc4[nH]nnc4c3)C2)n1 (configuration not stated),100.2%
5,COC[C@@]12CCO[C@@H]1CCN(C(=O)Cc1ccccc1F)C2,7.252%
6,CC(C)(C)c1cnc(CN2CCCS2(=O)=O)o1,-7.665%
7,O=C(N1CCC(OCc2ccccn2)CC1)C1(c2ccc(F)cc2)CC1,-10.1%
8,Cc1n[nH]c(C)c1CCc1ccc(S(C)(=O)=O)cc1,1.11%
9,c1ccc(OCCNc2ncnc3sc4c(c23)CCNC4)cc1,38.96%
10,COc1cc2c(cc1OC)S(=O)(=O)N(Cc1cc(C)on1)C2=O,-6.413%
11,CN(C)[C@@H]1CN(C(=O)c2ccc(C#N)cc2)[C@@H]2CCCO[C@H]12.O=C(O)C(F)(F)F,5.598%
12,Cc1ncsc1C(=O)N1CCN(Cc2ccccc2)CC1C (configuration not stated),4.154%
13,COC(C)(C)CC(C)NC(=O)NC1CCN(Cc2ccccn2)CC1 (configuration not stated),2.912%
14,Cn1c(=O)ccn(CC(=O)Nc2cnccc2O)c1=O,-3.574%
15,Cc1cnn(CC2CCCN2Cc2cc(=O)n3c(C)csc3n2)c1 (configuration not stated),1.323%
16,Cc1cncc(C(=O)N2CCC3(CC2)NC(=O)CC3c2ccccc2)c1.O=C(O)C(F)(F)F (configuration not stated),-43.74%
17,Cc1cnn(CC2CCCCN2Cc2nccn2CC(F)(F)F)c1 (configuration not stated),101.7%
18,CCC(C(=O)NC1(C(N)=O)CCCC1)n1cccn1 (configuration not stated),-7.452%
19,CCOC(C)c1noc(CN2CCN(Cc3ccno3)CC2)n1 (configuration not stated),-9.724%
20,CC(C)c1nc(CC(=O)Nc2nc(CN3CCCCCC3)cs2)cs1,13.84%
21,O=C(CN1CCC(c2cccc(F)c2)C1)NCC(F)(F)F (configuration not stated),-23.91%
22,Cn1cc(C(=O)N2CCN(c3ncccn3)CC2)ccc1=O,122.7%
23,CC(C(=O)N(C)C)N1CCc2onc(-c3cccc(F)c3)c2C1 (configuration not stated),-12.34%
24,CCOCc1nnc(NCc2cccc(C)c2)o1,-20.23%
25,Cc1nccn1CCC1CCCCN1Cc1ccc(O)cc1Cl (configuration not stated),-13.87%

row,SMILES,Percent Effect
1,O=C(O)C(F)(F)F.O=C(O)C(F)(F)F.c1cncc(COCc2nnc3n2CCN(Cc2cccs2)C3)c1,-10.65%
2,Cc1nc2c(C#N)cnn2c(C)c1CCC(=O)N(C)C(C)C(C)C (configuration not stated),7.938%
3,C=Cc1cccc(CN2C[C@@H](CN(C)CC)[C@@H](CO)C2)c1,-5.546%
4,CCc1nsc(NC2CCOC3(CCCC3)C2)n1 (configuration not stated),-3.423%
5,CC(C)Cc1cc(CNC(=O)C2CCCN(C(=O)N(C)C)C2)no1 (configuration not stated),1.053%
6,Cc1occc1C(=O)N1Cc2nccn2CC(CN2CCOCC2)C1.O=C(O)C(F)(F)F (configuration not stated),-15.88%
7,CCOc1cccc(COC(=O)c2scnc2C)n1,-15.18%
8,CS(=O)(=O)NC[C@H]1OC[C@@H]2CCN(Cc3ccc(F)cc3)C[C@@H]21.O=C(O)C(F)(F)F,-22.2%
9,Cc1cnn(C2CCCN(C(=O)c3ccc(Cn4ccnc4)cc3)C2)c1 (configuration not stated),106.9%
10,Cl.O=C(Nc1cccc(C(=O)OCC2CCCN2)c1)c1ccoc1 (configuration not stated),-16.18%
11,O=C(Cn1[nH]c2ccccc2c1=O)N1CCCC(CC2CC2)(C(=O)O)C1 (configuration not stated),-7.331%
12,c1ncn(CC2CCCN2Cc2cn3ccsc3n2)n1 (configuration not stated),-12.38%
13,N#CCCN(C(=O)COC1CCCC1)C1CC1,-11.78%
14,Cc1cc(C2CCCN(C(=O)c3cnn(C)c3)C2)ccn1 (configuration not stated),-11.66%
15,CN1CCCN(c2nc(C3CCCC3)nc3c2cnn3C)CC1,2.389%
16,CC(C)(C)c1c[nH]c([C@@H]2COCCN2C2CCOCC2)n1,1.318%
17,Cc1nc(C)c(CN2CCOC(CNc3cccnn3)C2)s1 (configuration not stated),87.52%
18,CO[C@@H]1CO[C@@]2(CCCN(Cc3nc(C)cs3)C2)C1.O=C(O)C(F)(F)F,128.3%
19,O=C(Cc1ccccc1Cl)NCC1CCN(Cc2ccsc2)CC1,104.9%
20,Cc1ccc2c(c1)SCC(=O)N2CC(=O)N1CCCC1c1cc(C)on1 (configuration not stated),-2.59%
21,Cc1nn(C)c(C)c1C(=O)N1CCN(C(=O)CCC2CCCCC2)CC1,-21.72%
22,CC(CCSc1ccccc1)N1CCN(C(=O)c2ccccc2O)CC1 (configuration not stated),4.975%
23,COCCN(Cc1ccc(F)cc1Cl)C(=O)c1cc[n+]([O-])cc1,-5.927%
24,O=C(NCc1ccco1)[C@H]1C[C@H]2OCC[C@H]2N(C(=O)c2ccco2)C1,-11.04%
25,CNC(=O)c1cccnc1NCc1ccc(Cn2cccn2)cc1,-20.21%

row,SMILES,Percent Effect
1,CC(C)(C)c1cc(C[C@H]2CNCC[C@H]2CC(=O)N2CCCCC2)no1,3.52%
2,Cn1cnc2c1C(COCc1cccnc1)N(Cc1ccccn1)CC2 (configuration not stated),-4.63%
3,CC(C)n1nc2c(cc1=O)CN(Cc1ccc(-n3cccn3)cc1)CC2,0.8403%
4,CCn1cnnc1CNC(=O)N1CCN(c2ccc(OC)cc2)CC1,88.94%
5,O=C(O)C(F)(F)F.O=c1cccnn1CC1CN(Cc2ccsc2)Cc2nccn2C1 (configuration not stated),13.39%
6,Cc1nc(C(C)(C)NC(=O)Nc2ccncc2)no1,-5.529%
7,Cc1c(C(=O)N2CCN(C)[C@@H]3CS(=O)(=O)C[C@@H]32)[nH]c2ccc(F)cc12,22.59%
8,COCCNC(=O)NCCn1nc(C(F)(F)F)n(C)c1=O,0.0676%
9,O=c1[nH]nc(CNc2cncc(Br)c2)[nH]1,-1.101%
10,CN1CCC(c2n[nH]c(=O)n2-c2cccc(Cl)c2)CC1,-11.2%
11,CC(C)CC(NS(C)(=O)=O)C(=O)N(C)Cc1nnc2n1CCC2 (configuration not stated),-5.124%
12,COc1ccc(-c2noc(CN3CC(n4cc(C)cn4)C3)n2)cc1,101.6%
13,Cn1nc2c(cc1=O)CN(Cc1ccc(-n3cccn3)cc1)CC2,6.074%
14,COCCC(=O)N1CCC2(CC1)CC(c1ccccc1)CN(C)C2 (configuration not stated),9.484%
15,CNS(=O)(=O)CCCN1CCCC1c1noc(C2CC2)n1 (configuration not stated),-1.215%
16,CCN1CCC2(CN(C(C)=O)CC23CCN(CC2CC2)CC3)C1=O.O=C(O)C(F)(F)F (configuration not stated),-51.48%
17,CC(C)CC(=O)N1CC[C@@H]2[C@H](CC1)N(Cc1cccnc1)CCS2(=O)=O.O=C(O)C(F)(F)F.O=C(O)C(F)(F)F,108.2%
18,CCc1nnsc1C(=O)NCCC1CN(C(C)C)CCO1 (configuration not stated),2.098%
19,Cc1cc(F)ccc1-n1cc(O)c(C(N)=O)n1,117.5%
20,CC(C(=O)N1CCCN(c2ccccc2C#N)CC1)n1cccn1 (configuration not stated),129.1%
21,CN(Cc1nc(-c2ccco2)no1)C1CCCN(c2cccnn2)C1 (configuration not stated),4.985%
22,C[C@@H]1CN(CCOc2ccc(F)cc2)CC[C@@]1(O)C1CCOCC1,93.05%
